# Results from the supplement of paper PMC10849652.
# About 8,800 targets were measured; listed, in parts, are those with a hit and a random draw of the rest. About 0.5% of all pairs of compound and target were hits. Values without a mark were called inactive.
# What was measured:
# Experiment in all cases: log2 fold change, soluble protein after heating vs DMSO (PISA); higher = thermal stabilisation; K562 lysate, 10 uM; active = over 0.2 and 3.5 SD of the protein, either way, in both replicates (recomputed)
# vemurafenib = compound: CCCS(=O)(=O)Nc1ccc(F)c(C(=O)c2c[nH]c3ncc(-c4ccc(Cl)cc4)cc23)c1F [vemurafenib]
# Outline: (§1)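 Following dounce homogenisation of K562 pellets in PBS pH 7.4 with 1 mM MgCl2, crude extract at 1 mg/mL protein was incubated for 30 min with 10 μM compound. Aliquots were then heated for 3 min over 48°C-58°C and pooled, NP-40 was added to 0.5% at 4°C, and soluble protein was recovered as the supernatant at 21,000xg for 90 min. Channel-sum-equalised TMTpro 16plex LC-MS/MS quantified this protein. Each value, from duplicates, is a log-two fold change in thermal stability relative to solvent controls.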
# [1] = compound: CCCS(=O)(=O)Nc1ccc(F)c(C(=O)c2c[nH]c3ncc(Cl)cc23)c1F
# Outline: as §1
# barasertib = compound: CCN(CCCOc1ccc2c(Nc3cc(CC(=O)Nc4cccc(F)c4)[nH]n3)ncnc2c1)CCOP(=O)(O)O [barasertib]
# Outline: as §1
# [2] = compound: CC[C@@H]1C(=O)N(C)c2cnc(Nc3ccc(C(=O)NC4CCN(C)CC4)cc3OC)nc2N1C1CCCC1
# Outline: as §1
# volasertib = compound: CC[C@@H]1C(=O)N(C)c2cnc(Nc3ccc(C(=O)N[C@H]4CC[C@H](N5CCN(CC6CC6)CC5)CC4)cc3OC)nc2N1C(C)C [volasertib]
# Outline: as §1
# [3] = compound: CCn1c(C(=O)N(C2CC2)C2CC2)cc2c3c(ncn3C)c(Nc3cc(C)n(C)n3)nc21
# Outline: as §1
# [4] = compound: CCn1cc(-c2ccnc3[nH]c(-c4cccc(CN(C)C)c4)cc23)c(-c2ccc(NC(=O)N(C)C)cc2)n1
# Outline: as §1
# [5] = compound: CN1CCC(CNc2ccc3ncc(-c4cccc(OC(F)(F)F)c4)n3n2)CC1
# Outline: as §1
# saracatinib = compound: CN1CCN(CCOc2cc(OC3CCOCC3)c3c(Nc4c(Cl)ccc5c4OCO5)ncnc3c2)CC1 [saracatinib]
# Outline: as §1
# sotrastaurin = compound: CN1CCN(c2nc(C3=C(c4c[nH]c5ccccc45)C(=O)NC3=O)c3ccccc3n2)CC1 [sotrastaurin]
# Outline: as §1
# alvocidib = compound: CN1CC[C@H](c2c(O)cc(O)c3c(=O)cc(-c4ccccc4Cl)oc23)[C@H](O)C1 [alvocidib]
# Outline: as §1
# Tubastatin A = compound: CN1CCc2c(c3ccccc3n2Cc2ccc(C(=O)NO)cc2)C1 [Tubastatin A]
# Outline: as §1
# [6] = compound: CNC(=O)C1=CC=CC=C1NC2=NC(=NC=C2Cl)NC3=C(C=C(C=C3)N4CCOCC4)OC
# Outline: as §1
# defactinib = compound: CNC(=O)c1ccc(Nc2ncc(C(F)(F)F)c(NCc3nccnc3N(C)S(C)(=O)=O)n2)cc1 [defactinib]
# Outline: as §1
# [7] = compound: CNc1nc(-c2ccc3c(N)n[nH]c3c2)cc(N2C[C@@H](C(=O)NC3CCCCC3)CC[C@H]2C)n1
# Outline: as §1
# encorafenib = compound: COC(=O)N[C@@H](C)CNc1nccc(-c2cn(C(C)C)nc2-c2cc(Cl)cc(NS(C)(=O)=O)c2F)n1 [encorafenib]
# Outline: as §1
# [8] = compound: COC(=O)[C@H](CCSC)NC(=O)C1=C(C=C(C=C1)NC[C@H](CS)N)C2=CC=CC=C2
# Outline: as §1
# alisertib = compound: COc1cc(Nc2ncc3c(n2)-c2ccc(Cl)cc2C(c2c(F)cccc2OC)=NC3)ccc1C(=O)O [alisertib]
# Outline: as §1
# [9] = compound: COc1cc2nc(-c3cc(F)ccc3O)nc(N[C@@H]3CNC[C@H]3C(C)(C)O)c2cc1OC
# Outline: as §1
# gefitinib = compound: COc1cc2ncnc(Nc3ccc(F)c(Cl)c3)c2cc1OCCCN1CCOCC1 [gefitinib]
# Outline: as §1
# Sequence of UniProt Q9NX02 (Q9NX02 whole entry, looked up): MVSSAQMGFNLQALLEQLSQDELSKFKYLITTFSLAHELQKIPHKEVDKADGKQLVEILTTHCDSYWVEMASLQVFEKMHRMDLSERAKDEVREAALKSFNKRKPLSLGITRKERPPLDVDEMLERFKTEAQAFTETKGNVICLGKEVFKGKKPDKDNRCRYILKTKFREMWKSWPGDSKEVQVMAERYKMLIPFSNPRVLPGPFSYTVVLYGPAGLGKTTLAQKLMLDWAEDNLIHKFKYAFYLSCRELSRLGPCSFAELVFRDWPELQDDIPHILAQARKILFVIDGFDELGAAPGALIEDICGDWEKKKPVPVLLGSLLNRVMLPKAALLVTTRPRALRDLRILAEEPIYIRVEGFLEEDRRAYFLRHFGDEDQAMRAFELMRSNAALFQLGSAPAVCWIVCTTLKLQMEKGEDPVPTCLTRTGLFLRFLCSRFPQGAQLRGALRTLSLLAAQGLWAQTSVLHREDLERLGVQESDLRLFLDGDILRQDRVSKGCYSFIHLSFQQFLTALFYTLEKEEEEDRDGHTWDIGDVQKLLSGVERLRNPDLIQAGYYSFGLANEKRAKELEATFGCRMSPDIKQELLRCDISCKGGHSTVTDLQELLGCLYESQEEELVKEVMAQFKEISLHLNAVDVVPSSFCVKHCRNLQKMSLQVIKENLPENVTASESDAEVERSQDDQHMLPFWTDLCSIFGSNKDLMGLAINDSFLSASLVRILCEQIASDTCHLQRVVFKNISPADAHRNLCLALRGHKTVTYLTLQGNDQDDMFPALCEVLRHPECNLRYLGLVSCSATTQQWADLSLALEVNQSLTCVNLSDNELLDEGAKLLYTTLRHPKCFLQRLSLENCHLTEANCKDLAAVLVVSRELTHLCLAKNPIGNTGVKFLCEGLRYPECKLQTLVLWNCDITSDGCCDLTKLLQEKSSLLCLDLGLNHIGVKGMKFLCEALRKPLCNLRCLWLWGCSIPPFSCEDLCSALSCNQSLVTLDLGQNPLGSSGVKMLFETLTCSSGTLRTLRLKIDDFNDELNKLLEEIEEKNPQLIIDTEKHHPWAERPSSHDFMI
# Sequence of UniProt Q9BRA0 (Q9BRA0 whole entry, looked up): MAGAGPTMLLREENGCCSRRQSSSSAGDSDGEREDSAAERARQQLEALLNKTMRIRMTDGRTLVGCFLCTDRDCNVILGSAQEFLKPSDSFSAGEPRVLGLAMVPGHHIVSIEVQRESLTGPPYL
# Sequence of MTHFD1, A0A384N5Y3 (A0A384N5Y3 whole entry, looked up): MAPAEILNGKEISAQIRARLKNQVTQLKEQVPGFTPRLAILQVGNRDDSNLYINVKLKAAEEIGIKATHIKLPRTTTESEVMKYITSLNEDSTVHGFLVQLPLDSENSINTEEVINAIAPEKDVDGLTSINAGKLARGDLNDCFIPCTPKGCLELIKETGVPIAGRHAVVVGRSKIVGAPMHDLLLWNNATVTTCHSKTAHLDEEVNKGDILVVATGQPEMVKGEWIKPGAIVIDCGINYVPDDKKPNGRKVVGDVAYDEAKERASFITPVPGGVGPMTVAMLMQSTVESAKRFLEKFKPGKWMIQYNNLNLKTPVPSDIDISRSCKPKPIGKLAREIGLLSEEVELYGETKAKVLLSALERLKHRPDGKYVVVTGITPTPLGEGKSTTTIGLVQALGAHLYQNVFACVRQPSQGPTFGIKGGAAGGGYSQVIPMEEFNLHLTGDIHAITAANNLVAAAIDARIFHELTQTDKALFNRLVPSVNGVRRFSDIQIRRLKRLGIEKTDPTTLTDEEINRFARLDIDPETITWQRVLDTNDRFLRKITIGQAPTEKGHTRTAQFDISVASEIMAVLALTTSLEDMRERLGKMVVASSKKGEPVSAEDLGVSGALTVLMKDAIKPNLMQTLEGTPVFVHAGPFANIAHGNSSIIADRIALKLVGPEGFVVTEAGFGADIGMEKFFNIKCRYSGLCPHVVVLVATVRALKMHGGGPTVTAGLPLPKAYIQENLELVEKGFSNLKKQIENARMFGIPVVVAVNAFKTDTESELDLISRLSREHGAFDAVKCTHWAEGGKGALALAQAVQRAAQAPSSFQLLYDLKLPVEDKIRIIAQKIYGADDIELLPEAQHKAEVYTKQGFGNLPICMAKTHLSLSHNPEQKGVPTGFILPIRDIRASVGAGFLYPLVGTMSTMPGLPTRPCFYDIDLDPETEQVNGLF
# Sequence of UniProt Q9Y639 (Q9Y639 whole entry, looked up): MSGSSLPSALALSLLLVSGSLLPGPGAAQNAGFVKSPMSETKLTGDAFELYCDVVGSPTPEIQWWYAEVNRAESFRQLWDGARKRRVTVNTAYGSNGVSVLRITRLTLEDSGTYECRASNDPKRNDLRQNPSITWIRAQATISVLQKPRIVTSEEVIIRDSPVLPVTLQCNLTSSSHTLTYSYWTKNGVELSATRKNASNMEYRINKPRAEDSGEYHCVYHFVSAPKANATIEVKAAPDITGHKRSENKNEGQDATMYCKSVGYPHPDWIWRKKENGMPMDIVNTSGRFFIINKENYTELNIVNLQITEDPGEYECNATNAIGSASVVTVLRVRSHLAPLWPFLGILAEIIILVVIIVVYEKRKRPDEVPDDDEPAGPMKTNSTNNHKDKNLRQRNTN
# Sequence of UniProt Q6GQQ9 (Q6GQQ9 whole entry, looked up): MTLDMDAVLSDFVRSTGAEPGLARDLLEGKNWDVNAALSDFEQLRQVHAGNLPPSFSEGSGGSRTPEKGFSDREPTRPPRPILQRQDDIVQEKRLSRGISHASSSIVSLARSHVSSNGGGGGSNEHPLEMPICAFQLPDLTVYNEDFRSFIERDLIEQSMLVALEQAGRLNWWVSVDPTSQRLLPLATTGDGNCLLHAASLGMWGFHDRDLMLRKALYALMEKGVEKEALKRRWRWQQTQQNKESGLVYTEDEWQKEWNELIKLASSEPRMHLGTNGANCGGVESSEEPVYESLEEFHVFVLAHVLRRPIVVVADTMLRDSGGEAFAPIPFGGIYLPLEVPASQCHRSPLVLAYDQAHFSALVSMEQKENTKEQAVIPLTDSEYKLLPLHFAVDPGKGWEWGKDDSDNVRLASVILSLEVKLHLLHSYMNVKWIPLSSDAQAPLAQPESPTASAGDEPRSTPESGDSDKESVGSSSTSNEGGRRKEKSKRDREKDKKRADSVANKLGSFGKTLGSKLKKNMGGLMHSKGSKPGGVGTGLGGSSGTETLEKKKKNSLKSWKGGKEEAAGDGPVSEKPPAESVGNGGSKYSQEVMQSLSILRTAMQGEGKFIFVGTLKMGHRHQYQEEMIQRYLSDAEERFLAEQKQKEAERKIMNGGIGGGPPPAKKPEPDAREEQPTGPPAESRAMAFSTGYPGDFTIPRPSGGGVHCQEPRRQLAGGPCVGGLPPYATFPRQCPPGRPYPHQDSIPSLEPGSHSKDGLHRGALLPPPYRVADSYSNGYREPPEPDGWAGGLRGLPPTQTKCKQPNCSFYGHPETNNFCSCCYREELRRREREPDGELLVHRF
# Sequence of UniProt Q9Y6C9 (Q9Y6C9 whole entry, looked up): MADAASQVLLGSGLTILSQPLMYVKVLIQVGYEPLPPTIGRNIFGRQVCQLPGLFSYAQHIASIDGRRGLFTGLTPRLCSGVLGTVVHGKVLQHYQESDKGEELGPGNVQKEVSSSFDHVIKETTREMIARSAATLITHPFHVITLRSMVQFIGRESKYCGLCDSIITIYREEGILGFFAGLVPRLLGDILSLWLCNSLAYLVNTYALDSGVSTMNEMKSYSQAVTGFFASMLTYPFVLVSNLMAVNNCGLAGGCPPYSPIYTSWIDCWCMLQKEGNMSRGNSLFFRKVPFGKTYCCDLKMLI
# Sequence of UniProt Q9Y530 (Q9Y530 whole entry, looked up): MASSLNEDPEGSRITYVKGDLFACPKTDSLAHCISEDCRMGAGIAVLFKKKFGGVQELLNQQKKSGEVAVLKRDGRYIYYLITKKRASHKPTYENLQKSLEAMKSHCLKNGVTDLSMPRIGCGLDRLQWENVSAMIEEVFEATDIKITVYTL
# Sequence of UniProt P15559 (P15559 whole entry, looked up): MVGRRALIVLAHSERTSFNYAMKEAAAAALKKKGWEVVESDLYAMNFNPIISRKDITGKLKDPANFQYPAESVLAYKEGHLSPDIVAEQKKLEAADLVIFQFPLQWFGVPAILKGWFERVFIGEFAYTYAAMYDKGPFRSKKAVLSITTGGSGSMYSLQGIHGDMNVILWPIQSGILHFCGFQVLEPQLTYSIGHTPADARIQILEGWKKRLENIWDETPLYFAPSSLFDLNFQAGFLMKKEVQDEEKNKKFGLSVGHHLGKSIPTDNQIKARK
# Sequence of UniProt Q9Y5B6 (Q9Y5B6 whole entry, looked up): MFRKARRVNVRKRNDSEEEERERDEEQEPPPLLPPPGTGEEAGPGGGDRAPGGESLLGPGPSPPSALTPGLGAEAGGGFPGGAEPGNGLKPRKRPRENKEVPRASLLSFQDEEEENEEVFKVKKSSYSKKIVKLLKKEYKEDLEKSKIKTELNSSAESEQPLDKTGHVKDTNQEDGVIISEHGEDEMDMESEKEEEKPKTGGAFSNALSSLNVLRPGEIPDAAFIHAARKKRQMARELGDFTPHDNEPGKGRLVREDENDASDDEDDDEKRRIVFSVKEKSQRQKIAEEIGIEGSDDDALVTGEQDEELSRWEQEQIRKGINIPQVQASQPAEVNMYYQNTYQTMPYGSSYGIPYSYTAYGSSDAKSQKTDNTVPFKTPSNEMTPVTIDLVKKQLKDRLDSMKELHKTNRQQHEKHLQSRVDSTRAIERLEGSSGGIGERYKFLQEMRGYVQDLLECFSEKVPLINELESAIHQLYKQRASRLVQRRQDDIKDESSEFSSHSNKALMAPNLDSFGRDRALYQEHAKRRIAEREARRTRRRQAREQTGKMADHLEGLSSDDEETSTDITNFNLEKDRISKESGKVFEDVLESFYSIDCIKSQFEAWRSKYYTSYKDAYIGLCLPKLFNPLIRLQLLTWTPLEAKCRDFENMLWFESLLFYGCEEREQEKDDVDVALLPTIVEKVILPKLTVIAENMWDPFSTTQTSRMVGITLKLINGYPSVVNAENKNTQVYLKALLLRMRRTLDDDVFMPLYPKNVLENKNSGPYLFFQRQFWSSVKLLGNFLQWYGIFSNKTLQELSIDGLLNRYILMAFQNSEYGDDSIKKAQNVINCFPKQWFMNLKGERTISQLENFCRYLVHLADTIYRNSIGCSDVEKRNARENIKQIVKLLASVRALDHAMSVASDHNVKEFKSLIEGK
Target,log2 fold change (vemurafenib),log2 fold change [1],log2 fold change (barasertib),log2 fold change [2],log2 fold change (volasertib),log2 fold change [3],log2 fold change [4],log2 fold change [5],log2 fold change (saracatinib),log2 fold change (sotrastaurin),log2 fold change (alvocidib),log2 fold change (Tubastatin A),log2 fold change [6],log2 fold change (defactinib),log2 fold change [7],log2 fold change (encorafenib),log2 fold change [8],log2 fold change (alisertib),log2 fold change [9],log2 fold change (gefitinib)
"MTHFD1, A0A384N5Y3",0.058,0.011,0.017,-0.06,-0.112,0.059,0.008,-0.053,-0.012,0.039,0.036,-0.076,-0.01,0.03,0.002,-0.016,0.145,-0.007,-0.012,-0.025
PAXBP1 (UniProt Q9Y5B6),0.072,0.006,0.07,-0.008,-0.058,0.042,0.043,0.004,0.02,0.025,-0.043,-0.069,0.015,0.005,-0.004,0.018,0.29 (active),0.013,-0.003,-0.038
NAA38 isoform 2 (UniProt Q9BRA0),0.049,0.014,0.09,-0.012,0.025,0.04,-0.461 (active),0.201,0.042,-0.079,-0.143,-0.005,0.01,0.013,0.03,-0.022,0.001,0.05,0.022,-0.017
MYCBP2 (UniProt O75592),-0.026,0.036,0.037,0.017,-0.019,-0.01,-0.117,0.083,0.033,-0.029,-0.046,-0.098,0.024,0.019,0.003,0.055,-0.015,0.007,0.032,-0.004
NLRP2 (UniProt Q9NX02),-0.011,-0.003,-0.04,-0.048,-0.067,0.041,0.031,-0.05,-0.012,-0.017,0.034,-0.227,0,0.024,-0.044,0.034,-0.239 (active),-0.025,0,-0.012
NUP210 (UniProt Q8TEM1),-0.009,0.048,0.072,-0.004,0.006,0.036,0.012,-0.015,0.029,-0.004,0.014,0.107,-0.061,0.035,-0.011,0.086,0.145,0.009,0.002,0.003
NQO1 (UniProt P15559),-0.014,0.026,0.163,-0.097,-0.082,-0.023,-0.067,-0.035,0.155,0.034,0.007,-0.079,0.068,0.003,-0.111,0.043,0.159,-0.001,-0.042,0.009
NPTN (UniProt Q9Y639),-0.028,-0.042,0.007,0.032,-0.038,-0.017,-0.019,0.052,0.02,-0.016,-0.023,-0.01,0,-0.185,0.03,-0.023,0.015,0.011,0.042,0.024
OTUD7B (UniProt Q6GQQ9),0.033,0.011,0.116,-0.029,-0.049,0.018,0.017,-0.042,0.015,-0.011,-0.052,-0.099,0.005,0.022,-0.011,0.042,0.049,-0.006,-0.031,0.062
MTOR (UniProt P42345),0.026,0.015,0.052,-0.045,-0.044,-0.006,-0.04,-0.031,0.005,0.03,-0.054,-0.118,-0.038,0.01,-0.025,0.016,0.014,0.006,0,-0.039
NUDT4 (UniProt Q9NZJ9),-0.24,0.04,-0.032,-0.078,-0.054,0.082,0.23,0.005,-0.03,0.005,-0.001,-0.149,0.063,0.153,-0.066,0.051,-0.17,-0.036,0.001,-0.052
OGT (UniProt O15294),0.012,0.015,0.031,-0.003,-0.058,0.036,-0.002,-0.021,0.011,0.018,0.045,-0.129,0.054,0.018,0.019,0.043,0.121,0.01,0.007,-0.015
NUB1 (UniProt Q9Y5A7),-0.007,0.011,0.028,-0.052,-0.056,0,0.008,-0.048,-0.009,0.021,0.033,-0.095,0.037,-0.007,0.014,0.022,0.038,-0.012,-0.004,-0.049
OARD1 (UniProt Q9Y530),-0.011,0.004,-0.01,-0.01,-0.031,0.022,-0.056,-0.034,0.006,0.002,-0.003,-0.097,0,0.037,-0.11,0.011,0.018,0.011,0.028,-0.014
OCRL (UniProt Q01968),0.168,0.014,0.04,0.018,-0.057,-0.032,-0.074,0.049,0.027,0.019,-0.002,-0.105,0.074,0.123,-0.051,0.045,-0.006,0.016,-0.082,0.049
MTCH2 (UniProt Q9Y6C9),0.013,0.008,-0.02,0.021,0.05,-0.012,-0.155,0.014,-0.011,0.022,-0.032,-0.046,0.043,-0.003,0.047,-0.01,0.043,0.013,-0.062,-0.007
